# Measurements from PubChem BioAssay (NCI).
# The panel holds about 83,000 compounds, 20% with a hit somewhere; the sample as a whole holds those more often.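 In brief: 96-well plates, 48 h treatment, single concentration, percent growth endpoint.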 Activity calls are given as the source filed them.
# Tested on: NCI-H522 lung
# Assay: NCI-60 one-dose screen, 48 h (100 = growth as untreated, 0 = no growth, -100 = all killed)
# Conditions: 10 µM unless noted
# Description: Growth inhibition of the NCI-H522 human Non-Small Cell Lung tumor cell line is measured as a screen for anti-cancer activity. Cells are grown in 96 well plates and exposed to the test compound for 48 hours. Compounds are tested at a single concentration, which is 10^-5 M for most compounds. The reported endpoint is percent growth (GI% or GIPRCNT), where numbers from 0 - 100% represent growth inhibition, and numbers from -100% - 0 represent cell death. For example, a value of 40 represents 60% growth inhibition. A value of 0 means no net growth occurred over the course of the experiment. A value of -40 indicates 40% of cells at the beginning of the experiment died by the end of the experiment. A value of -100 means all cells are dead at the end of the experiment.
# NCI-60 Human Tumor Cell Lines Screen was performed using the standard one-dose NCI protocol, which is described in more detail at https://dtp.cancer.gov/discovery_development/nci-60/default.htm.
# Compounds with GIPRCNT values below 10 were considered active. Activity score was based on GIPRCNT using the following formula: […]
# Score is 0 for GIPRCNT values of 100 or above, 50 for GIPRCNT values of 0, and 100 for GIPRCNT values of -100.
row,Compound,growth
1,CN(CCn1sc(=O)n(Cc2ccccc2)c1=O)Cc1ccc2c(Cl)cc(Cl)c(O)c2n1,80.9% (inactive)
2,CCN(CC)CCSc1nc(-c2ccccc2)c(C#N)c(=O)[nH]1,104% (inactive)
3,COc1ccc(-c2nc3c(c(-c4ccccc4)nn3-c3ccccc3)c(-c3ccc(N4CCN(C)CC4)cc3)c2C#N)cc1,94.4% (inactive)
4,C[C@@H]1CCC[C@H]1CC(N)C(=O)O (stereo not given in full),105% (inactive)
5,CSc1nnc(-c2cnn3c2NC(c2ccccc2)C3)n1-c1ccc(C(F)(F)F)cc1 (stereo not given),26.1% (inactive)
6,COc1ccc(/C=C2\COc3ccc(O)c(O)c3C2=O)cc1,-60.5% (active)
7,O=S(=O)(Nc1ccc(Cl)cc1)c1ccc(-c2cnc(C3CC3)o2)cc1,11.4% (inactive)
8,CCOC(=O)c1[nH]c(=O)c2c(C)nc(-c3ccccc3)cc2c1O,92.7% (inactive)
9,O=C(Cn1cc(CN2CCCCCC2)nn1)Nc1ccc2c(ccn2Cc2ccccc2)c1,86.9% (inactive)
10,C=CCn1cc(-c2nc3ccccc3s2)c2cc(-c3ccc4c5c(cccc35)C(=O)N(N)C4=O)ccc21,84.9% (inactive)
11,CC(C)N1CCN(Cc2ccc3c(NNC(=O)c4ccccc4)nc4cc(F)ccc4n23)CC1,22.8% (inactive)
12,O=C(Nn1c2c(sc1=Nc1ccccc1)C(=O)c1ccccc1C2=O)c1cc2ccc1CCc1ccc(cc1)CC2,68% (inactive)
13,CCn1c(=S)[nH]c2c(=O)n(C)c(=O)n(C)c21,90.3% (inactive)
14,COc1ccc(CC(C#N)c2cc3ccccc3[nH]2)cc1 (stereo not given),84.3% (inactive)
15,N#Cc1nc(-c2ccccc2)oc1S(=O)(=O)N1CCOCC1,-55.5% (active)
16,CN(C)CCNC(=O)c1cccc(-c2cnc3ccc(-c4ccc5c(c4)OCO5)nn23)c1,87.7% (inactive)
17,C=CCn1c(SCC(=O)Nc2ccc(C(=O)/C=C/c3cc4cc(OC)ccc4nc3Cl)cc2)nnc1-c1ccc(Br)cc1,52.9% (inactive)
18,COC(=O)c1n[nH]c2ccc3nc(-c4cn[nH]c4C(F)(F)F)c4c(c3c12)CCCC4,23.6% (inactive)
19,C=C(CNCCc1ccc(O)cc1)[C@@H]1CC[C@]2(CO)CC[C@]3(C)[C@H](CC[C@@H]4[C@@]5(C)CCC(NCCO)C(C)(C)[C@@H]5CC[C@]43C)[C@@H]12 (stereo not given in full),-67.2% (active)
20,O=C1c2cccc3cccc(c23)C(=O)N1N1C(=O)c2cccc3c(N4CCOCC4)ccc(c23)C1=O,102% (inactive)

row,Compound,growth
1,CCNc1cc(-c2cccc(OC(F)(F)F)c2)nc2ccc(N3CCCC3)cc12,-16.8% (active)
2,COc1ccc(-c2nc(SCC(C)C)nc(N/N=C\c3ccc(F)cc3)c2C#N)cc1,107% (inactive)
3,CCCCCCCCn1ccc2cc(NC(=O)CN3CCN(c4nc(C)cc(Cl)n4)CC3)ccc21,81.5% (inactive)
4,CN1CCN(Cc2ccc(NC(=O)c3cncc(C#Cc4cnc(N)c5ccccc45)c3)cc2C(F)(F)F)CC1,-73.2% (active)
5,O=C(/C=C/c1cccs1)c1ccc(Cl)nc1,82% (inactive)
6,O=C(c1ccc(-c2ccccc2)cc1)c1ccc([N+](=O)[O-])cc1,89.5% (inactive)
7,Fc1ccc(-c2nn(-c3ccccc3)cc2-c2nc3ccccc3o2)cc1,82.3% (inactive)
8,O=S(=O)(Nc1ccccc1)c1ccc(C2CC3(Cl)C(Cl)=C(Cl)C2(Cl)C3(Cl)Cl)cc1 (stereo not given),29.9% (inactive)
9,N#C/C(=C\c1ccc2ccccc2c1)c1cc2ccccc2[nH]1,1.83% (active)
10,O=[N+]([O-])c1ccc(S(=O)(=O)N2CCN(C3=NS(=O)(=O)c4ccccc4N3c3ccccc3)CC2)cc1,94.5% (inactive)
11,CC(C)n1cnc2c(=S)nc[nH]c21,105% (inactive)
12,O=C1CC(N2C(=O)/C(=C/C(Cl)=C\c3ccc([N+](=O)[O-])cc3)SC2=S)C(=O)N1c1ccc(Cl)cc1 (stereo not given),-26.4% (active)
13,COC(=O)[C@]1(C)CCC[C@]2(C)[C@H]3C[C@H]4C(C(C)C)=C[C@]3(CC[C@H]21)[C@H]1[C@@H]4[C@@H](OCCC#N)CC[C@@H]1OCCC#N,28.4% (inactive)
14,CC(C)c1ccc(COCc2cc(CN3CCCC3)c(O)c3ncccc23)cc1,-40.1% (active)
15,COc1ccc(C2=Nc3c/c(=C\c4c(O)[nH]c5ccc(Cl)cc45)ccc3=N2)cc1,29.3% (inactive)
16,O=C1N[C@@H]2NC(=[N+]3CCOCC3)N[C@@H]2N1,92.9% (inactive)
17,CCOC(=O)c1nc(Nc2ccc(NC(=O)Nc3ccc(F)cc3)cc2)c2ccccc2n1,98.5% (inactive)
18,CC(C)=CCC[C@](C)(O)[C@H]1CC[C@]2(C)[C@@H]1CC[C@@H]1[C@@]3(C)Cc4nccnc4C(C)(C)[C@@H]3CC[C@]12C,62.8% (inactive)
19,CC1=C(C(=O)OC(C)C)C(c2ccc3c(c2)OCO3)NC(=S)N1 (stereo not given),86.4% (inactive)
20,COc1cc(NC(C)CCCNC(C)C)c2ncccc2c1OC (stereo not given),69.6% (inactive)
